This is part of a sample that, as a whole, favours compounds with a hit. Of some 83,000 tested, about 20% had one in any assay.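 Results are percent growth after 48 hours of single-concentration exposure. 100 means growth as in untreated cells, lower positive values show inhibition; negative values down to -100 show cell death.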 Unmarked numbers belong to inactive results. Activity calls are given as the source filed them. The calls were made as follows: active = growth percent below 10; inactive = the rest.
The compounds below were run on MDA-MB-468 breast (assay: NCI-60 one-dose screen, 48 h (100 = growth as untreated, 0 = no growth, -100 = all killed)). Conditions: 10 µM unless noted.

| Compound | growth |
| --- | --- |
| CCC(=O)c1cc([N+](=O)[O-])c(Br)s1 | 74.6% |
| COc1ccc(/C=C/C(c2cc(OC)c(OC)c(OC)c2)n2cncn2)cc1 (stereo not given) | 40.9% |
| Ic1ccccc1-c1ccccc1 | 103% |
| CCCCCCC(C)c1ccccc1O (stereo not given) (tested in a mixture with another compound) | 124% |
| CN(CCC(=O)/C(=C\c1ccccc1)c1ccc(Cl)cc1)Cc1ccccc1 | -35.2% (active) |
| CN([N-]C(=O)CC(=O)[N-]N(C)C(=S)c1ccccc1)C(=S)c1ccccc1.[Cu+2] | -58% (active) |
| Cc1ccc(/C=C(\C#N)n2nc3cccc(F)c3n2)cc1 | 85.2% |
| COc1ccc(NC(=S)N/N=C/c2ccccc2SSCCC(=O)OC[C@H]2O[C@H](O)[C@H](O)[C@@H](O)[C@@H]2O)cc1 | -8.32% (active) |
| COc1cc(Cl)cc(-c2nn(C(=O)NS(=O)(=O)c3ccc(Cl)cc3)cc2-c2ccncc2)c1 | 83.7% |
| CC1(C)CC(=O)C2=C(C1)Nc1cc3c(cc1C2c1ccc(F)cc1)OCO3 (stereo not given) | 71.4% |
| Nc1ccc(S(=O)(=O)O)c2cc(S(=O)(=O)O)cc(O)c12 | 106% |
| CCOC(=O)C1=C(C)NC(=O)NC1c1cccs1 (stereo not given) | 102% |
| C[C@@H](CO)[C@@H]1CC[C@]2(C(=O)N3CCN(C)CC3)CC[C@]3(C)[C@H](CC[C@@H]4[C@@]5(C)CC[C@H](O)C(C)(C)[C@@H]5CC[C@]43C)[C@@H]12 | 61% |
| COc1cc(C2CC(c3ccc(Cl)cc3)=NN2C=O)ccc1Oc1ccnc2cc(Cl)ccc12 (stereo not given) | 39.7% |
| COc1cc(OC)cc(C(=O)C[n+]2cccc3cc[nH]c32)c1 | 90.9% |
| CS(=O)(=O)OCCN(CCOS(C)(=O)=O)c1ccc(/C=N/Nc2ccc([N+](=O)[O-])cc2[N+](=O)[O-])cc1 | 87.9% |
| CCNC(=O)N1CCc2cc(OC)c(OCCc3ccc(OC)cc3)cc2C1c1ccc(Cl)cc1C (stereo not given) | -1.44% (active) |
| COC(=O)CCc1n(Cc2ccc3ccccc3c2)c2ccccc2[n+]1Cc1ccc2ccccc2c1 | -15% (active) |
| CCOC(=O)c1nn(C2CCCCO2)c2ccc(NC(=O)CN3CCCC3)cc12 (stereo not given) | 111% |
| Cc1c(Cl)cccc1NCN1C(=O)c2ccccc2C1=O | 98.4% |

| Compound | growth |
| --- | --- |
| O=C(N/N=C\c1cccc([N+](=O)[O-])c1)N/N=C/c1cccc([N+](=O)[O-])c1 | 82% |
| Clc1nc2ccccc2cc1Cn1nnc(Cc2ccccc2)n1 | 11.1% |
| Nc1c(C(=O)Nc2ccncc2)sc2nc3c(cc12)CCCCC3 | 54.2% |
| COc1cc(Nc2cc(O)c3c(=O)cc(-c4ccccc4)oc3c2)cc(OC)c1 | 11.7% |
| C=C(Cl)COC(=O)C(C)(C)O | 118% |
| Cn1ncc2c(C(=O)c3ccc(F)cc3)nc(C(C)(C)C)nc21 | 93.5% |
| CCCN1CC(c2ccc(OC)c(OC)c2)=C(c2cn(C(=O)OCC)c3ccccc23)C1=O | 6.47% (active) |
| CN=C1C=C/C(=N/N=c2/ccn(O)cc2C)C=C1C | 83.1% |
| O=C(c1ccccc1)c1ccccc1Cl | 110% |
| Cc1ccc(NC(=O)c2sc3nc(C)c(Br)c(C)c3c2N)cc1 | 66.6% |
| COC(=O)c1ccc(NC2=C/C(=N/S(=O)(=O)c3ccc(C(=O)O)cc3)c3ccccc3C2=O)cc1 | -37.4% (active) |
| S=c1sc2c(Cl)nc(-c3cccnc3)nc2n1-c1ccccc1 | -34.2% (active) |
| Cc1[nH]n(C(N)=S)c(=O)c1N=Nc1ccc(S(=O)(=O)Nc2ccncn2)cc1 | 86.4% |
| COc1nc(Nc2cccc(C(F)(F)F)c2)nc(OC)n1 | 112% |
| COc1ccccc1NC(=O)N/C(N)=N/c1nc2ccccc2s1 | 14.2% |
| CCc1ccc(-c2ccc(-n3nc(C)c4c(N)nc(Cc5ccccc5)nc43)cc2)cc1 | 38.9% |
| COc1ccc(NS(=O)(=O)c2ccc(-c3cnc(C4CC4)o3)cc2)cc1 | 12.5% |
| CCOC(=O)c1c(C)nc2c(c1N)/C(=C/c1cc(OC)c(OC)c(OC)c1)C(=O)N2c1ccc(OC)cc1 | 56% |
| Nc1nc(Cl)cc(Cl)n1 | 99.4% |
| Cc1c(-c2noc(-c3ccc([N+](=O)[O-])cc3)n2)no[n+]1[O-] | 104% |

From PubChem BioAssay (NCI)
